What was measured:
[1] = target: Mitogen-activated protein kinase 3 (Homo sapiens) (UniProt P27361); settings: at 1 µM;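 also: values are mean percent inhibition of MAPK3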
[2] = target: SRSF protein kinase 3 (Homo sapiens) (UniProt Q9UPE1); settings: at 0.1 µM
[3] = target: SRSF protein kinase 3 (Homo sapiens) (UniProt Q9UPE1); settings: at 1 µM
[4] = target: Mitogen-activated protein kinase 14 (Homo sapiens) (UniProt Q16539); settings: at 0.1 µM
[5] = target: Mitogen-activated protein kinase 14 (Homo sapiens) (UniProt Q16539); settings: at 1 µM
[6] = target: Mitogen-activated protein kinase 11 (Homo sapiens) (UniProt Q15759); settings: at 0.1 µM
[7] = target: Mitogen-activated protein kinase 11 (Homo sapiens) (UniProt Q15759); settings: at 1 µM
[8] = target: T1, Mitogen-activated protein kinase 13 (Homo sapiens) (UniProt O15264); settings: at 0.1 µM
T1 sequence (whole entry): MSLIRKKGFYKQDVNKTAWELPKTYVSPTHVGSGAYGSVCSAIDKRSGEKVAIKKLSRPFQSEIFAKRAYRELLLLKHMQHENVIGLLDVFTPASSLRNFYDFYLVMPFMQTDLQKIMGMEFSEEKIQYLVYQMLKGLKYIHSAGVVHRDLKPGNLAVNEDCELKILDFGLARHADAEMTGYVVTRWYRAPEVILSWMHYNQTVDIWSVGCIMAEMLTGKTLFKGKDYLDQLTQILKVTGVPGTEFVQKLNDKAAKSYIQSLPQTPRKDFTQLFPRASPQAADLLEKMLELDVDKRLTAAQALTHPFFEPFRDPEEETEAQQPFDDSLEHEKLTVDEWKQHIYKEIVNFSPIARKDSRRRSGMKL

[9] = target: T1, Mitogen-activated protein kinase 13 (Homo sapiens); settings: at 1 µM
[10] = target: T2, Mitogen-activated protein kinase 12 (Homo sapiens) (UniProt P53778); settings: at 0.1 µM
T2 sequence (whole entry): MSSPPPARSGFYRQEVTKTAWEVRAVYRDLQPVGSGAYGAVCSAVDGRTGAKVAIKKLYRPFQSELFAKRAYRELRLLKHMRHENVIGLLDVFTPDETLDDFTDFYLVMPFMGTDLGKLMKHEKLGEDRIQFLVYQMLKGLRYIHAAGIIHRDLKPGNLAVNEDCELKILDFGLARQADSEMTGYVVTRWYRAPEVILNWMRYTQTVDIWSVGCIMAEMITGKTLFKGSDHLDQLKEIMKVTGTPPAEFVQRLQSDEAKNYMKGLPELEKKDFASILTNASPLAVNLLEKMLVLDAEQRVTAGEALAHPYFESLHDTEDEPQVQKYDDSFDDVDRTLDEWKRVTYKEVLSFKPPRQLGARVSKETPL

[11] = target: T2, Mitogen-activated protein kinase 12 (Homo sapiens); settings: at 1 µM
[12] = target: SRSF protein kinase 1 (Homo sapiens) (UniProt Q96SB4); settings: at 0.1 µM
[13] = target: SRSF protein kinase 1 (Homo sapiens) (UniProt Q96SB4); settings: at 1 µM
[14] = target: Phosphatidylinositol 4,5-bisphosphate 3-kinase catalytic subunit alpha isoform (Homo sapiens) (UniProt P42336); settings: at 0.1 µM
[15] = target: Phosphatidylinositol 4,5-bisphosphate 3-kinase catalytic subunit alpha isoform (Homo sapiens) (UniProt P42336); settings: at 1 µM
[16] = target: T3, Phosphatidylinositol 4,5-bisphosphate 3-kinase catalytic subunit delta isoform (Homo sapiens) (UniProt O00329); settings: at 0.1 µM
T3 sequence (whole entry): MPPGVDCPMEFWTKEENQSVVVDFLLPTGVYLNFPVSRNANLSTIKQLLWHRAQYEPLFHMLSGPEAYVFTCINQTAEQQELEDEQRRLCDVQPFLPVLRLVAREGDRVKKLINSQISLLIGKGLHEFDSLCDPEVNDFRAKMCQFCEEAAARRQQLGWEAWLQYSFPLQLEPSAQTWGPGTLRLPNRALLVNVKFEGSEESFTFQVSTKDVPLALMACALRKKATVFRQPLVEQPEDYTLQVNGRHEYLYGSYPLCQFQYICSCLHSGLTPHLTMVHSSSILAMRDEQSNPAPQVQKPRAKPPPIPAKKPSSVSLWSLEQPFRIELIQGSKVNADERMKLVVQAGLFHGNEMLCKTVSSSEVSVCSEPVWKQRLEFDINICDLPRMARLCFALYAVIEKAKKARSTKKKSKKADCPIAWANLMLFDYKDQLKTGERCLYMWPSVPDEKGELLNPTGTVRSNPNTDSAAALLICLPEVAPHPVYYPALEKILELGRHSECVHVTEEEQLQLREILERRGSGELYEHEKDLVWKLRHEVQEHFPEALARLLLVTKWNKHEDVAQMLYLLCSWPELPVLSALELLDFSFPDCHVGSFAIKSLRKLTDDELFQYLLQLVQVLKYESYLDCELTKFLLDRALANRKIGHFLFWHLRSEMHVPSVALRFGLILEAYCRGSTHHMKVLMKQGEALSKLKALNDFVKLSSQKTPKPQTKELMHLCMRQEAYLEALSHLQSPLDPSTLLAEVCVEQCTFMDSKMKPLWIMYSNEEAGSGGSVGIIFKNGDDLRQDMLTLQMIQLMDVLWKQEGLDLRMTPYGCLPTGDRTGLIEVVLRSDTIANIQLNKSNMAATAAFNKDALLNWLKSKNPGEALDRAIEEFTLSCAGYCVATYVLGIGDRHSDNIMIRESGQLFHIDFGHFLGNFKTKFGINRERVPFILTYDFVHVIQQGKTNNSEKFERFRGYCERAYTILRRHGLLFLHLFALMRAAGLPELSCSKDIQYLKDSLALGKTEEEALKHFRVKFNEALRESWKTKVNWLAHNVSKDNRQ

[17] = target: T3, Phosphatidylinositol 4,5-bisphosphate 3-kinase catalytic subunit delta isoform (Homo sapiens); settings: at 1 µM
[18] = target: Phosphatidylinositol 4-kinase beta (Homo sapiens) (UniProt Q9UBF8); settings: at 0.1 µM
[19] = target: Phosphatidylinositol 4-kinase beta (Homo sapiens) (UniProt Q9UBF8); settings: at 1 µM
[20] = target: Sphingosine kinase 1 (Homo sapiens) (UniProt Q9NYA1); settings: at 0.1 µM;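 also: mean percent inhibition of SPHK1 activity, measured within the GSK PKIS screening panel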
Chain of Sphingosine kinase 1 (Homo sapiens) (Q9NYA1 whole entry): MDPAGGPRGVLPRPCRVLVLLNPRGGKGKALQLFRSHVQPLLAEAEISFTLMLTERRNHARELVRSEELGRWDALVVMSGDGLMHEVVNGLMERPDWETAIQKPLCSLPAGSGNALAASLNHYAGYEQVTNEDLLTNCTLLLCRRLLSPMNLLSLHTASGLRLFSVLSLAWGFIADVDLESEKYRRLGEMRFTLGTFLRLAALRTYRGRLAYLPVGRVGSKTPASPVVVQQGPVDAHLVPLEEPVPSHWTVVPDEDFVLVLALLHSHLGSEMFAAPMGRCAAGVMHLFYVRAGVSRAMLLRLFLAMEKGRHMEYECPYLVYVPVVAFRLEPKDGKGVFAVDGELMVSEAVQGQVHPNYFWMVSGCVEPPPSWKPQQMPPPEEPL

Chain of Mitogen-activated protein kinase 3 (Homo sapiens) (P27361 whole entry): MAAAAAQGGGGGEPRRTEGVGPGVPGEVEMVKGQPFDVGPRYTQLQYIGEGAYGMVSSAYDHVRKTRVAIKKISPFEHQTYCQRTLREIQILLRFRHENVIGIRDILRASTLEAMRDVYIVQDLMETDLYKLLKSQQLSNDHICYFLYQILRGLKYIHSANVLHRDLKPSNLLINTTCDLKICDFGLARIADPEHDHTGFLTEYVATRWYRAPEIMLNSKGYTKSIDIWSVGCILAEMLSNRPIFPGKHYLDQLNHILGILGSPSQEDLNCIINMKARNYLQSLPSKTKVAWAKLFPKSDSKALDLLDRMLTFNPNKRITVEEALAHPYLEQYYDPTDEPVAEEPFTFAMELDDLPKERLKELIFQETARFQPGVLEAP
Chain of Mitogen-activated protein kinase 11 (Homo sapiens) (Q15759 whole entry): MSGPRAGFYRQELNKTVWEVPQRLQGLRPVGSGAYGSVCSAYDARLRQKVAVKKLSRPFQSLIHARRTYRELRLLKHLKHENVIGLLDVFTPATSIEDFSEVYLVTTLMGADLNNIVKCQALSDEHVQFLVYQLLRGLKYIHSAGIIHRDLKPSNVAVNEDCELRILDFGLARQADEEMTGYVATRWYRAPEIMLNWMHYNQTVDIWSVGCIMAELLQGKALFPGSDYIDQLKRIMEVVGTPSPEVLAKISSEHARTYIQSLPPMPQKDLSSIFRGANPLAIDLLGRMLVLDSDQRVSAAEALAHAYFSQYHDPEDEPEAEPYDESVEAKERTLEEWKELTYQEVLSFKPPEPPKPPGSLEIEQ
Chain of Mitogen-activated protein kinase 14 (Homo sapiens) (Q16539 whole entry): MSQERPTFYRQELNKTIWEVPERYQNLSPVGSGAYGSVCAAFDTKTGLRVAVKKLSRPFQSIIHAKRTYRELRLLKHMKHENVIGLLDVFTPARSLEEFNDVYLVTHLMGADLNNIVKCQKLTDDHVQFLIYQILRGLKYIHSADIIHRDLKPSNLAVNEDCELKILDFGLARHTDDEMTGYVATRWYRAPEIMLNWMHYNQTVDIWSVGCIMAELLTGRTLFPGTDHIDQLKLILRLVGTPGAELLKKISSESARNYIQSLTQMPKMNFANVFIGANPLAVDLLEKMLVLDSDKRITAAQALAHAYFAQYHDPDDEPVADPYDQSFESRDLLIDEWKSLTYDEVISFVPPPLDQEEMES
Chain of SRSF protein kinase 3 (Homo sapiens) (Q9UPE1 whole entry): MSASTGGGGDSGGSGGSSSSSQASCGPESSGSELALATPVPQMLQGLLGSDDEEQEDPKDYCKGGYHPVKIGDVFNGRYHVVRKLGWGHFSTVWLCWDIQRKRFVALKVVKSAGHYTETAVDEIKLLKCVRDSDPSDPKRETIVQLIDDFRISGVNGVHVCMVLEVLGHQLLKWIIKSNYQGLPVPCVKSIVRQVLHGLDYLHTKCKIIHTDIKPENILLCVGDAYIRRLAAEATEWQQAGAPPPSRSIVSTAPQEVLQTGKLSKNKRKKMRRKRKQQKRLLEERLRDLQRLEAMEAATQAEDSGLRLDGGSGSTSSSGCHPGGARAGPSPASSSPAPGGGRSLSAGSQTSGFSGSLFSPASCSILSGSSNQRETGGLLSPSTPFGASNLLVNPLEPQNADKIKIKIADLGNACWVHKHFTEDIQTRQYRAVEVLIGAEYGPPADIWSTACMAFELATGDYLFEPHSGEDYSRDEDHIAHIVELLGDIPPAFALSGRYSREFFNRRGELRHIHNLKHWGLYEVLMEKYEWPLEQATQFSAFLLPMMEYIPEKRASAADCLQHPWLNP
Chain of Phosphatidylinositol 4,5-bisphosphate 3-kinase catalytic subunit alpha isoform (Homo sapiens) (P42336 whole entry, canonical isoform): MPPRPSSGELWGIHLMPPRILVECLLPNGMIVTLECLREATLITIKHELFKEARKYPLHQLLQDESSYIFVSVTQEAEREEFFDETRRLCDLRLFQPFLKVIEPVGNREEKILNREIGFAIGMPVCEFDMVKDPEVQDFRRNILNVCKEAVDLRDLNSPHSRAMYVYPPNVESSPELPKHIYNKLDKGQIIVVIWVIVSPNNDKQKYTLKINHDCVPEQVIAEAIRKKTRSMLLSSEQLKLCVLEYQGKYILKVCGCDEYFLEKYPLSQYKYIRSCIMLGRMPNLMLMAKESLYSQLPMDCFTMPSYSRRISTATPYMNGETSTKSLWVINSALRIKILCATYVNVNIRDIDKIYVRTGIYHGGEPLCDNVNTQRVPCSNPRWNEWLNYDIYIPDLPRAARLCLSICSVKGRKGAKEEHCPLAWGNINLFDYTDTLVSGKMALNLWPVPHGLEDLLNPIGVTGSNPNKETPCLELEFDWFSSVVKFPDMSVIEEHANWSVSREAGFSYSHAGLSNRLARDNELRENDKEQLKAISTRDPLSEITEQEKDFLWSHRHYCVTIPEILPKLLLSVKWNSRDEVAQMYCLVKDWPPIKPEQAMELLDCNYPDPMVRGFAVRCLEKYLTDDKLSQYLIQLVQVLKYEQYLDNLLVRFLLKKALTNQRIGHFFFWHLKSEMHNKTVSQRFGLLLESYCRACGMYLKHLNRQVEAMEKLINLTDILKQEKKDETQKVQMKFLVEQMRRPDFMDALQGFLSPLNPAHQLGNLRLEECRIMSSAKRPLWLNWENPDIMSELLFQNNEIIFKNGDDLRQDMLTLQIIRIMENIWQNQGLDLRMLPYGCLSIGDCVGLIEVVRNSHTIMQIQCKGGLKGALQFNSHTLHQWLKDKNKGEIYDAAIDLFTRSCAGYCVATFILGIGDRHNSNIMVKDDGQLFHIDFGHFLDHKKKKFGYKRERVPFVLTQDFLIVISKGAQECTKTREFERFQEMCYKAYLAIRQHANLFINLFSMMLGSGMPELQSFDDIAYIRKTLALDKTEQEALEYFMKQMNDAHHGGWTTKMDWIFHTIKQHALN
Chain of SRSF protein kinase 1 (Homo sapiens) (Q96SB4 whole entry, canonical isoform): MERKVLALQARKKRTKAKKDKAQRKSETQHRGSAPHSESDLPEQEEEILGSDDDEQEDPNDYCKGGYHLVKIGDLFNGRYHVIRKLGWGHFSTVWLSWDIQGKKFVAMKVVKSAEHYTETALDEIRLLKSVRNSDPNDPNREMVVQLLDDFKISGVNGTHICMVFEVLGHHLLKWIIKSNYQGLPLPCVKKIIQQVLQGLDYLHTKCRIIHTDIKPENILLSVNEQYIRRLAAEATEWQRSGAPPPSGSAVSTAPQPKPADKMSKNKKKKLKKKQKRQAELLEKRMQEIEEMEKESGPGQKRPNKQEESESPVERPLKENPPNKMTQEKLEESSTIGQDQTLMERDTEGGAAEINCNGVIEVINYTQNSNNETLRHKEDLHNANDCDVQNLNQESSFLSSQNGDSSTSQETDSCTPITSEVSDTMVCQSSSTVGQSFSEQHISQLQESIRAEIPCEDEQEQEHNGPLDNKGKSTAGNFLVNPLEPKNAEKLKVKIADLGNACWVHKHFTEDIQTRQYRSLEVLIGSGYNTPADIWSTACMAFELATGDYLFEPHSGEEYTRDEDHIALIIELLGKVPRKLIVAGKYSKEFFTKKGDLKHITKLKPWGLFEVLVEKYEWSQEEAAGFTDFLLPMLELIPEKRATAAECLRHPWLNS
Chain of Phosphatidylinositol 4-kinase beta (Homo sapiens) (Q9UBF8 2-816 limits assumed): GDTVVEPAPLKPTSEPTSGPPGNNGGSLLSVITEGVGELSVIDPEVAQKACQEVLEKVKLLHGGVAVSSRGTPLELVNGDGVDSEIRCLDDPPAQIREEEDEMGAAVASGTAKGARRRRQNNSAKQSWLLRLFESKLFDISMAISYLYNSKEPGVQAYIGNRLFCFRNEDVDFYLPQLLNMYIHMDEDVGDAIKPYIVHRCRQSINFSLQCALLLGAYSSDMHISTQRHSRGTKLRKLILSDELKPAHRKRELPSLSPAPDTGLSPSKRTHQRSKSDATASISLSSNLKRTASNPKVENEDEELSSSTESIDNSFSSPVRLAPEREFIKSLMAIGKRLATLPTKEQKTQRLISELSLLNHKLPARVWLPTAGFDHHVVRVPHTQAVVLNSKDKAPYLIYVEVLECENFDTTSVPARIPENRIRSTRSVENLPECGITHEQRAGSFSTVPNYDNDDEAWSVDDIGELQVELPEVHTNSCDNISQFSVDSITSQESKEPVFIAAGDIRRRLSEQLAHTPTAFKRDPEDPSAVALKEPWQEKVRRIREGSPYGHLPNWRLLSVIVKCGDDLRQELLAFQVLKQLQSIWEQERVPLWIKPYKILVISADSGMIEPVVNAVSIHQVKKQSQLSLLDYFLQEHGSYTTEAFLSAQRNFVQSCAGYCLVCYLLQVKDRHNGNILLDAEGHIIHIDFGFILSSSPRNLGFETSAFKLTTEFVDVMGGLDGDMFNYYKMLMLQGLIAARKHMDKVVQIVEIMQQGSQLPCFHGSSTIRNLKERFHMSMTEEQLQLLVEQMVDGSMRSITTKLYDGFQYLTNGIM

SMILES	inhibition [1] [%]	inhibition [2] [%]	inhibition [3] [%]	inhibition [4] [%]	inhibition [5] [%]	inhibition [6] [%]	inhibition [7] [%]	inhibition [8] [%]	inhibition [9] [%]	inhibition [10] [%]	inhibition [11] [%]	inhibition [12] [%]	inhibition [13] [%]	inhibition [14] [%]	inhibition [15] [%]	inhibition [16] [%]	inhibition [17] [%]	inhibition [18] [%]	inhibition [19] [%]	inhibition [20] [%]
CCS(=O)(=O)c1ccc(OC)c(Nc2ncc(-c3cccc(-c4ccccc4F)c3)o2)c1	0.15	0.74	1.45	5.17	8.57	0.03	4.77	3.85	-0.94	-2.59	0.18	0.1	2.33	1.85	2.73	2.24	5.89	-1.01	-4.05	4.17
NS(=O)(=O)c1ccc(Nc2cc(-c3ccc(O)c(F)c3)n[nH]2)cc1	-1.26	-1.38	0.03	-1.03	-2.41	-1.5	6.83	-6.82	-4.19	-2.85	-2.2	1.32	1.27	-2.99	2.09	-0.68	2.48	7.96	9.37	3.64
CCc1cccc(CC)c1/C=C/c1cncc(C(=O)NC)c1	1.29	1.81	0.49	3.92	8.94	4.41	4.99	-0.46	4.25	-2.91	1.19	-1.77	-2.98	1.54	1.36	4.84	3.62	-2.02	-0.43	0.93
Clc1ccc(CNc2nccc(-c3cnn4ncccc34)n2)cc1	1.44	-0.1	-3.75	2.58	7.97	1.06	6.53	-0.19	2.4	0.66	1.18	0.9	1.1	-1.31	0.56	-0.61	1.79	2.18	1.28	-0.17
O=C(Nc1ccc(Oc2ccc3[nH]c(NC(=O)c4ccccc4)nc3c2)cc1)Nc1cc(C(F)(F)F)ccc1F	3.58	4.8	50.7	11.1	40	5.44	32.5	1.65	3.87	-0.11	3.12	-0.76	7.91	0.59	8.12	-0.81	8.31	1.83	-2.27	0.81
COc1ccc2ncn(-c3cc(O[C@H](C)c4ccccc4Cl)c(C(N)=O)s3)c2c1	3.04	-3.56	-0.27	6.99	6.3	2.23	4.3	5.14	4.31	3.31	4.09	-1.6	-1.38	3.9	4.87	1.95	17.5	1.3	-2.87	1.65
COc1cc(Nc2ncc3c(C)nc(-c4cccc(C(F)(F)F)c4)n3n2)cc(OC)c1OC	7.25	-0.69	3.15	1.25	6.99	3.99	8.89	-0.83	1.78	0.21	1.38	-1.06	1.6	1.32	0.9	1.18	-1.04	7.16	1.45	2.98
COc1cc2ncn(-c3cc(OCc4ccccc4C(F)(F)F)c(C(C)=O)s3)c2cc1OC	3.87	-2.61	1.07	4.86	3.85	5.8	4.79	2.82	2.04	2.87	2.91	-0.85	-1.87	1.72	2.65	1.03	1.51	1.58	-4.62	-1.64
COc1cc(C)c(N(C)C(=O)CN(C)C)cc1Nc1nc(Nc2cccc(F)c2C(N)=O)c2cc[nH]c2n1	2.25	1.68	1.28	-0.82	3.91	2.56	0.98	1	1.9	0.25	1.09	-1.96	-3.38	0.08	-0.5	0.21	1.56	3.54	0.7	0.03
O=C(Nc1n[nH]c2nc(-c3ccc(O)cc3)c(Br)cc12)C1CC1	5.57	-1.04	7.81	6.42	16	11.1	38.8	8.19	32.6	1.76	16.6	-0.67	0.36	6.93	6	3.58	6.8	-5.7	3.27	-0.06
CS(=O)(=O)CCNCc1ccc(-c2ccc3ncnc(Nc4ccc(OCc5ccccc5)c(Br)c4)c3c2)o1	4.46	-5.29	-0.77	6.51	5.46	3.98	5.45	4.88	3.53	3.43	3.4	-3.23	-2.26	3.6	1.93	0.72	2.81	-4.04	-0.22	-0.92
COc1cc2ncn(-c3cc(OCCc4ccccc4)c(C(N)=O)s3)c2cc1OC	0.82	-1.68	0.18	4.09	13.1	3.65	2.87	4.25	1.8	-0.53	1.89	-2.73	-4.19	2.08	3.83	2.55	5.55	-0.92	3.17	-0.54
O=C(NCC1CC1)c1ccc(-c2cccc(C(=O)NC3CC3)c2)cc1	0.8	1.6	1.04	1.13	13.9	2.37	7.97	1.41	3.97	4.08	1.8	-1.5	-3.41	1.61	1.53	1.94	2.38	-4.62	-1.95	0.53

Source: ChEMBL document CHEMBL1961873, “Compounds: GSK PKIS; Assays: Nanosyn kinase panel” (2012)
